Screening results as filed in PubChem BioAssay.
A selection: hits, their analogues and other compounds. The true share with any hit is near 2.4%.
PABP polyA inh: PABP-poly(A) binding inhibition; P11940; PABP-poly(A) RNA binding, fluorescence polarization; calls only at 35 µM; 290,000 tested, 1% active; AID 2014;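 note: calls also rest on retests at 20 µM and on dose response follow-up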
Target sequence (P11940 whole entry, looked up): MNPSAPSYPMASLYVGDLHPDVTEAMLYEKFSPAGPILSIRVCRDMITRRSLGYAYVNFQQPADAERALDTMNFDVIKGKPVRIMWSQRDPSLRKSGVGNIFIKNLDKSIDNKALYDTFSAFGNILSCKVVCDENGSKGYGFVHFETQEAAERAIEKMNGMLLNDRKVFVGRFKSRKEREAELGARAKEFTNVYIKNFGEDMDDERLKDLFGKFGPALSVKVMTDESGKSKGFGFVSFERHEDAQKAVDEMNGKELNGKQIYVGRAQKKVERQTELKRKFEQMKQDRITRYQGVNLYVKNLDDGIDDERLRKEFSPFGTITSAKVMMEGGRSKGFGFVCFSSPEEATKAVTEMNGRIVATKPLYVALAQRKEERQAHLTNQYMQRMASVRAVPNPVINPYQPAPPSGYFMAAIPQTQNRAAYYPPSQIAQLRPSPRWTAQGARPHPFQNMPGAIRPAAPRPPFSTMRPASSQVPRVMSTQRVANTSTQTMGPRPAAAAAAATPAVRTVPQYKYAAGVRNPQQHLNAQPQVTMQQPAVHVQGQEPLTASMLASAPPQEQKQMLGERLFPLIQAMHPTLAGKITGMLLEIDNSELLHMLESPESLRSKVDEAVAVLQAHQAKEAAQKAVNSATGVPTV
HMGR II inh: blocks class II HMG-CoA reductase of Enterococcus faecalis; AID 1066; inhibition, % at 10 µM; purified E. faecalis HMGR, NADPH absorbance 340 nm kinetic; 190,000 tested, 0.41% active;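 active = inhibition above a set limit, the median over all tested compounds plus 3 SD, cut at about 9.5% in these data; inconclusive = no clear call, values can overlap the other calls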;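 note: enzyme runs in reverse so mevalonate oxidation gives rising NADPH absorbance; 0% = complete reaction with DMSO and 100% = background rate lacking mevalonate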
MLLE-PAM2 inh: inhibitors of microRNA-mediated deadenylation, human PABP1 MLLE binding; P11940; GST-MLLE / FITC-PAM2 fluorescence polarization; inhibition, % at 20 µM; 360,000 tested, 0.36% active; in the data active = inhibition above about 35%, passing the limit was not always enough;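 note: plate controls were DMSO wells with GST-MLLE for no effect and wells lacking GST-MLLE protein for full effect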
eIF4H FP inh: inhibitors of RNA binding by human eIF4H; AID 2012; Q15056; 290,000 tested, 0.94% active; eIF4H fluorescence polarization binding assay; inhibition, % at 35 µM;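 note: calls also rest on retests at 20 µM and on dose response follow-up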
PHOSPHO1 inh: inhibitors of human PHOSPHO1 phosphatase; recombinant PHOSPHO1, absorbance phosphatase assay; inhibition, % at 13.3 µM; 290,000 tested, 1.1% active; in the data active = inhibition above about 60%
Numbers without * were called inactive; i = inactive; ? = inconclusive; · = no result shown; + = active, no number; ! = a repeat was not active. Unless noted, the rule behind the calls is not given here.

SMILES	PABP polyA inh	HMGR II inh	MLLE-PAM2 inh	eIF4H FP inh	PHOSPHO1 inh
Cc1ccc(-c2ccc(/C=N\NC(=O)C3C(=O)NCC3c3ccccc3)o2)cc1Cl (stereo not given)	i	-1.0	5.6	1.0	60.4*
CCC(=O)N(Cc1cc2ccc(C)cc2[nH]c1=O)c1ccccc1OC	i	·	-6.0	-3.4	23.5
CCOC(=O)c1c(C)[nH]c(C(=O)N/N=C/c2cc([N+](=O)[O-])ccc2O)c1C	i	·	-14.6	31.6	36.0
O=C(NC(=S)Nc1cccnc1)c1cccc(Cl)c1	·	·	42.6*	·	·
O=[N+]([O-])c1ccc(OS(=O)(=O)Cc2ccccc2)cc1	+	-2.4	6.9	2.5*	8.4
N#Cc1c(-c2ccncc2)c2c([nH]c1=S)CCCC2	i	1.9	26.8	-3.4	76.8*
Cc1ccc(/C=c2\sc3nc(-c4cccs4)nn3c2=O)o1	+	-2.7	-11.8	79.0*	-3.4
COc1ccccc1N1CCN(C(=O)/C=C/c2c(Cl)nc3ccccn23)CC1	i	0.8	-3.6	1.1	37.9
COc1cc(OC)cc(C(=O)NCc2ccc3c(c2)cc(C)n3C)c1	i	-1.7	78.0	69.3	-21.6
O=C1N=C(c2ccccc2)S/C1=C\c1cccs1	i	-3.0	-35.5	8.7	95.4*
O=c1cc(-c2ccccc2)oc2cc(O)c(O)c(O)c12	·	·	-2.2	·	·
O=C(O)c1cncc(C#Cc2ccccc2)c1	i	·	0.7	5.2	·
Cc1cc([N+](=O)[O-])nn1CC(=O)NNC(=S)Nc1ccc([N+](=O)[O-])cc1	i	4.0	29.1	14.0	58.0
COc1cc(/C=C/C(=O)OCC(=O)N2c3ccccc3NC(=O)C2(C)C)cc(OC)c1OC	·	·	-11.2	·	·
CCOc1ccc(Nc2ncnc3c2nnn3Cc2ccccc2)cc1	i	·	-1.4	-3.4	60.0*
COc1cc(/C=C2/C(=O)NN(c3ccc(C)c(Cl)c3)C2=O)cc([N+](=O)[O-])c1O	i	·	-54.5	-2.7	28.3
Cc1ccc(NC(=S)Nc2ccc(Cl)c(Cl)c2)c(OC(F)F)c1	i	-0.8	13.7	-4.9	-18.9
N#Cc1c2c(c(NCCCN3CCOCC3)n3c1nc1ccccc13)CCC2	+	-2.1	-4.4	93.1*	20.9
CS(=O)(=O)c1ccccc1C(=O)N1CCN(Cc2ccccc2)CC1	i	-2.0	-14.6	-3.4	73.2*
O=S(=O)(Nc1ccccc1)c1cccc2nsnc12	i	·	10.0	71.2*	46.6
Cc1ccccc1OCc1nnc(SCc2nc3ccccc3c(=O)[nH]2)n1C	i	-0.1	23.6	7.8	36.5
NC(=S)NN=C1c2cc(S(=O)(=O)N3CCOCC3)ccc2-c2ccc(S(=O)(=O)N3CCOCC3)cc21	i	0.5	39.6*	2.0	-12.0
O=C1CCCCCN1Cc1nnc(SCc2nc3ccccc3s2)n1-c1ccccn1	i	-3.9	9.5	11.2	20.8
COc1ccc(C(=O)N/N=C/c2c[nH]c3ccccc23)cc1	i	·	-6.5	-7.0	44.9
CC(=O)N1CCC2(CC1)C/C(=N\NC(=S)Nc1ccccc1C)c1cc(O)ccc1O2	i	-1.4	35.6	8.5*	0.7
SMILES	PABP polyA inh	HMGR II inh	MLLE-PAM2 inh	eIF4H FP inh	PHOSPHO1 inh
O=C(Oc1csc(=S)n1C(=O)c1ccccc1)c1ccccc1	i	-3.4	-0.9	-3.4	83.3*
Cc1cc(C)c2nc(NCCCNC(=S)NCCCN(C)C)c(C#N)cc2c1	i	0.7	-22.7	-4.6	-21.9
COc1c(O)cccc1[C@H](O)C1CCN(CCc2ccc(F)cc2)CC1	·	·	76.5*	·	·
CS(=O)(=O)N1CCC(Oc2cccc(C(=O)NCCCC3CCCC3)c2)CC1	i	·	7.7	4.3	-15.9
Brc1ccc(Nc2ncnc3[nH]ncc23)cc1	i	·	-0.6	-1.4	41.6
O=C(C/C=N/OCc1ccc(F)cc1Cl)c1cnc(-c2ccccc2)s1	i	11.1*	-9.4	10.3	-24.1
COc1ccccc1Nc1nccc(N(C)C)c1C#N	i	-5.0	1.4	5.6	49.8
O=C(O)c1ccc(-c2ccc(/C=C3\NC(=O)N(Cc4ccc(Cl)cc4)C3=O)o2)cc1	+	·	-7.4	72.6*	-4.4
O=C1C2C3C=CC(CC3)C2C(=O)N1c1ccc(F)cc1 (stereo not given)	i	·	-13.8	4.1	23.5
COc1ccc(OCc2nn[nH]n2)cc1	i	·	-60.8	-10.3	13.8
CCOC(=O)c1ccc(NC(=O)CSc2nc(C)cc(=O)[nH]2)cc1	+	-0.5	-7.0	81.1*	18.2
CCN(CCNCC(O)COCc1ccc(Cl)cc1)c1cccc(C)c1 (stereo not given)	i	30.9*	1.4	14.0*	6.6
Cc1nn(CCc2n[nH]c(=S)n2-c2ccc(F)cc2)c(C)c1[N+](=O)[O-]	i	-0.7	-3.0	-10.7	94.5*
O=c1ccc(-c2ccc(S(=O)(=O)N3CCN(c4cccc(Cl)c4)CC3)o2)n[nH]1	i	·	-4.7	-12.2	38.2
Cc1cccc(NC2(C(F)(F)F)N=C3SCCN3C2=O)n1 (stereo not given)	i	0.7	39.6*	-4.7	13.8
O=C1/C(=C\c2ccco2)SC(=S)N1C1CCCCC1	i	·	·	56.7*	8.5
CCN1C(=O)[C@H]2[C@@H](c3ccc(-c4ccc(OC)cc4)cc3)N3CCCC[C@@]3(C(=O)OC)[C@H]2C1=O	·	·	14.0	·	·
COc1ccc(CNC(=O)C2CCN(S(=O)(=O)c3cccc(C(F)(F)F)c3)CC2)cc1	·	·	2.0	·	·
Cc1nnc(SC(C)C#N)n1-c1ccccc1 (stereo not given)	i	12.1*	11.0	5.2	20.5
CCC(=O)Nc1ccc2nc3c(=O)[nH]c(=S)[nH]c3nc2c1	+	·	38.4	112.1*	22.7
COc1cc(/C(C)=N/N2CCN(c3ccccc3OC)CC2)ccc1O	i	·	6.3	-12.1	31.6
COc1cccc2sc3ccc(NCCC4CCCN4C)cc3c(=O)c12 (stereo not given)	+	·	-17.5	78.8*	20.2
CC(C)NCc1cccc([N+](=O)[O-])c1	i	-4.0	0.2	7.1	-1.3
Cc1ccc(S(=O)(=O)N2CCCCC2)cc1NC(=O)c1ccc(Cl)nc1	·	·	2.2	·	·
CN(CCCNC(=O)c1ccccc1F)CCCNC(=O)c1ccccc1F	i	·	-1.6	12.6	35.7
SMILES	PABP polyA inh	HMGR II inh	MLLE-PAM2 inh	eIF4H FP inh	PHOSPHO1 inh
Oc1ccccc1-c1n[nH]c(=S)n1Cc1ccco1	i	0.6	-1.8	-12.0	94.5*
COC(=O)C(C)Sc1n[nH]c(=S)s1 (stereo not given)	i	-4.3	-34.5	1.1	102.3*
C=CCNc1sc(C(=O)c2ccccc2)c(N)c1-c1nc2ccccc2s1	i	3.8	22.8	26.5	97.5*
Cc1ccc2cc(CN(CCO)Cc3nnnn3Cc3ccc(F)cc3)c(=O)[nH]c2c1	i	-5.8	-2.8	2.9	15.5
Cc1ccc2nc(C3CCCCC3)c(Cc3cccc(F)c3)n2c1	·	·	-5.2	·	·
CS(=O)(=O)N(CC(=O)Nc1ccccc1Br)Cc1ccccc1	i	·	-3.1	-8.8	14.1
